# Among all 320,000 compounds or so, about 1,300 (0.41%) were called active. Another 3% or so got no clear call; they are omitted. How the calls were made is not given here. These entries were drawn from the full list. Results with a measured potency or affinity are listed apart.
# Experiment: growth inhibition of non-replicating M. tuberculosis (AID 488890);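 further: plate controls were DMSO cells for no effect and high antibiotic wells for full effect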
# Settings: Mycobacterium tuberculosis non-replicating, at 25 µM, stronger effect = higher value
row,Structure (SMILES),inhibition
1,O=C(N/N=C/c1ccc([N+](=O)[O-])o1)c1ccccc1NS(=O)(=O)c1cccs1,48%
2,O=C(N/N=C/c1cccc([N+](=O)[O-])c1)c1cc2ccccc2o1,21.7%
3,O=C(N/N=C/c1ccc([N+](=O)[O-])cc1)c1cc2ccccc2o1,6.74%
4,O=S(=O)(Nc1nc2ccccc2nc1Cl)c1ccc2ccccc2c1,47.8%
5,Cc1ccc(NC(=O)COC(=O)C2CCN(c3ccc(C(F)(F)F)cn3)CC2)cc1C,14.8%
6,N#Cc1nc(N2CCCCC2)nc(N2CCOCC2)n1,13.1%
7,C=CCn1c(CNC(=O)c2ccco2)nnc1SCC(=O)c1ccccc1,12.6%
8,CCCn1c(=O)c(C(=O)NNS(=O)(=O)c2ccc(Cl)cc2)c(O)c2ccccc21,30.4%
9,COc1cc(/C=N\Nc2nncn2N)ccc1OC(C)=O,8.91%
10,COc1ccc(S(=O)(=O)NC(CC(=O)NCCc2ccc(OC)c(OC)c2)c2ccco2)cc1 (stereo not given),-6.87%
11,COCCSc1ccccc1C(=O)N1CCC(Cc2ccccc2)CC1,12.1%
12,O=C(N/N=C/c1ccc([N+](=O)[O-])o1)c1ccc(O)cc1,76.5%
13,O=C(N/N=C/c1ccncc1)c1sc2ccccc2c1Cl,67.1%
14,CCN(CC)C(=O)Cn1cc(S(=O)(=O)CC(=O)Nc2ccc(F)cc2)c2ccccc21,-1.96%
15,C/C(=N\NC(=O)c1ccccc1O)c1c(O)cc(C)oc1=O,76.5%
16,C/C(=N\NC(=O)c1ccccc1[N+](=O)[O-])c1c(O)cc(C)oc1=O,11.3%
17,CCCCCC(=O)c1ccc(O)cc1O,44.3%
18,CCCCCCCCC(=O)N/N=C(\C)c1ccco1,-9.44%
19,CCc1ccc(OCC(=O)N/N=C(\C)c2ccc(O)cc2O)cc1,69%
20,C/C(=N\NC(=O)c1cccnc1)c1c(O)cc(C)oc1=O,-4.46%
21,CCc1ccccc1N/N=C(/C)c1c(O)cc(C)oc1=O,19.8%
22,C/C(=N\Nc1ccccc1)c1c(O)cc(C)oc1=O,54.3%
23,C/C(=C\c1ccccc1)CN1CCC(C(=O)N2CCCC(C)C2)CC1 (stereo not given),22.3%
24,COc1ccc(S(=O)(=O)N(C)C[C@H]2Oc3ccc(NS(=O)(=O)c4cn(C)cn4)cc3C(=O)N([C@H](C)CO)C[C@@H]2C)cc1,-5.84%
25,O=C(CCc1nnc2ccc(NCc3ccco3)nn12)N1CCN(c2ccccc2F)CC1,28.5%
26,O=C(COc1ccccc1)Nc1ccc(Cl)cc1Cl,72.1%
27,Cn1cnc2cc(NS(=O)(=O)c3ccc(Br)cc3)ccc21,-3.25%
28,O=C(CCC(=O)c1ccc(F)cc1)OCc1nnc(-c2ccc([N+](=O)[O-])cc2)o1,37%

row,Structure (SMILES),inhibition
1,Cc1cc(C(=O)N/N=C2\CCCc3ccccc32)c(C)o1,8.07%
2,CC(C)c1ccc2[nH]c3c(c2c1)[C@@H]1CCN2C(=O)CCC[C@H](C3)[C@H]12,18.1%
3,Cc1c(NS(=O)(=O)c2ccc(N=NN(C)C)cc2)c(=O)n(-c2ccccc2)n1C,-13.3%
4,COc1ccc2sc(-c3ccccc3OC)c(-c3ccc4c(c3)OCCO4)c2c1,17.4%
5,O=C1NC(=O)/C(=C/c2ccco2)N1,-3.62%
6,CSc1c2c(nc3ncnn13)CCC2,-27.5%
7,O=C(c1ccco1)N1N=C(c2ccc(Br)cc2)CC1(O)C(F)(F)F (stereo not given),29.3%
8,CC(C)CC1=NN(C(=O)c2ccncc2)C(O)(C(F)(F)F)C1 (stereo not given),47.5%
9,Cc1ccc(C2=NN(C(=O)c3ccco3)C(O)(C(F)(F)F)C2)cc1 (stereo not given),71.2%
10,Cc1ccc(C(=O)N2N=C(c3ccccc3)CC2(O)C(F)(F)F)o1 (stereo not given),58.8%
11,CCOC(=O)/C(=N\Nc1ccccc1Cl)N1CCN(c2ccccc2OC)CC1,19%
12,c1ccc(-n2cnc3cc(NCc4cccs4)ccc32)cc1,28.9%
13,COc1ccc2nc(NC(=O)c3ccccc3-c3ccccc3C(=O)O)sc2c1,76.6%
14,Cc1ccc(C(=O)O)c(C(=O)Nc2nc3ccccc3s2)c1,11.2%
15,O=C(COC(=O)c1ccccc1C(=O)c1ccccc1)NCc1ccc(F)cc1,31.8%
16,O=C(CCC(=O)N1CCN(c2ccccc2F)CC1)N1CCN(c2ccccc2)CC1,45%
17,O=C(CCc1ccccc1)N1CCN(c2ccc(F)cc2)CC1,73.8%
18,COC(=O)c1ccccc1NC(=O)CN1C(=O)CSC1=O,-0.76%
19,CC(C)(C)NCC(O)CON=C1c2ccccc2-c2ccccc21 (stereo not given),65.3%
20,COCCNCC(O)CON=C1c2ccccc2-c2ccccc21 (stereo not given),54.3%
21,COc1ccc(-c2csc3ncnc(N4CCN(c5cccc(C)c5C)CC4)c23)cc1,11.9%
22,O=C(NCCN1CCOCC1)C1CCN(S(=O)(=O)N2CCCCC2)CC1,-2.95%
23,CCOC(=O)N1CCN(S(=O)(=O)c2ccc(C(=O)N(CCCN(C)C)c3nc4ccc(OC)cc4s3)cc2)CC1,3.45%
24,C/C(=C\C(=O)c1ccccc1)Nc1ccc(O)cc1,29.4%
25,COc1ccc(OC)c(N/C(C)=C/C(=O)c2ccncc2)c1,0%
26,COc1ccc(C(=O)c2c3ccc(OC)cc3[n+]([O-])n2Cc2ccc(C(N)=O)cc2)cc1,17.1%
27,COc1ccc(-c2nnc(SCC(=O)N(C)C3CCS(=O)(=O)C3)n2C(C)C)cc1 (stereo not given),-12.8%

# — PubChem BioAssay AID488890 (Southern Research Specialized Biocontainment Screening …, 2010)
